Rows were chosen to be rich in hits. Some 4.7% of all compounds tested hit in one or more screens of this group.
TRHR PAM: TRH receptor (human) allosteric enhancement; TRHR cells, fluo-8 calcium fluorescence, EC20 TRH enhancement; P34981; enhancement, % at 2 µM; 0.66% of 360,000 active; in the data active = enhancement above about 30%; note: 0% is about no effect
Target sequence (P34981 whole entry, looked up): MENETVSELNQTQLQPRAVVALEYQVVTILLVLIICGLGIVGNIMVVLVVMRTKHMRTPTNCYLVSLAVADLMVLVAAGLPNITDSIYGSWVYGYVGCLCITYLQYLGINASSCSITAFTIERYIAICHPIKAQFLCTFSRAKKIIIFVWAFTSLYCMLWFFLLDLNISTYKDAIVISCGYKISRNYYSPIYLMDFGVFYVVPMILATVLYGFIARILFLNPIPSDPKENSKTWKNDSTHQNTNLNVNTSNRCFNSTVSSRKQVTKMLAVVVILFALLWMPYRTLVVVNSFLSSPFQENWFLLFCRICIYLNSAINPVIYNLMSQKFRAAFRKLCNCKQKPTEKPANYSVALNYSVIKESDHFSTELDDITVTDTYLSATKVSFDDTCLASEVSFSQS
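TRHR-expressing cells loaded with fluo-8 calcium dye were read kinetically (ex 480/em 530) during compound addition, then stimulated with an EC20 of TRH (10 nM final). Enhancement of the Gq-mediated intracellular calcium response was scored.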
D1 agonist: activates the human D1 dopamine receptor. P21728. HEK293 T-REx D1 cells, calcium flux, agonist mode. activation, % at 2 µM. 1% of 360,000 active; note: 0% is about no effect
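Agonism was scored from calcium flux recorded over 180 s (1 read/s) after pintool compound addition, following a 10-cycle baseline. Cells were inducible force-coupled HEK293 TREx D1, plated overnight at 30 C and loaded with no-wash calcium dye.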
TRHR agonist: TRH receptor (human) agonism; P34981; TRHR cells, calcium flux fluo-8, FDSS agonist mode; activation, % at 2 µM; 0.18% of 360,000 active; AID 493084; note: 0% is about no effect
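Agonist-mode FDSS calcium read (Ex 480/Em 530, 1 s cycles) in 1536-well TRHR cells with fluo-8 dye, after 10-cycle baseline and 23 nL compound addition; TRH at EC20 (10 nM final) added afterwards for the enhancer phase.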
D1 PAM: human D1 dopamine receptor positive modulation. AID 504651. P21728. 0.036% of 360,000 active. potentiation, % at 10 µM. HEK293 TREx D1 cells, calcium flux, dopamine EC20 potentiation; in the data active = potentiation above about 30%; note: 0% is about no effect
D1 antagonist: antagonists of human D1 dopamine receptor; 3.2% of 360,000 active; AID 504652; P21728; activity change, negative = inhibition, % at 10 µM; HEK293 TREx D1 cells, calcium flux, dopamine EC80; stronger effect = lower value; in the data active = activity change below about -30%; note: % is set by controls: 0 for no effect and ±100 for the full control effect
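Inducible Hek293 Trex D1 cells (tetracycline, overnight, 30 C). Calcium dye 30–90 min RT. Antagonist mode: EC80 dopamine added after 180 s compound read.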
Active calls of the source: *; ! = repeats disagree. Cut-off read from the data, not from the text of the source, unless noted: active = activation above about 30%; inactive = the rest.

Screening Cc1ccc(CN2C(=O)N(c3ccc(F)cc3)C(=O)C2CC(=O)Nc2ccc(Cl)cc2)cc1 (stereo not drawn) returned TRHR PAM 0, D1 agonist 6, TRHR agonist 3, D1 PAM -2 and D1 antagonist -9.
O=C(c1ccc2c(c1)N(Cc1ccc(Cl)cc1)C(=O)c1ccccc1S2=O)N1CCC(Cc2ccccc2)CC1 (stereo not drawn) was read as TRHR PAM -9, D1 agonist 4, TRHR agonist 0, D1 PAM -2 and D1 antagonist 2.
For CCN(Cc1cc2ccccc2[nH]c1=O)S(=O)(=O)c1ccc(OC)cc1 the results were TRHR PAM -7, D1 agonist 6, TRHR agonist -1, D1 PAM -7 and D1 antagonist -39*.
CCCN(CCC)CCCNC(=S)Nc1ccc2nc3n(c(=O)c2c1)CCCCC3 was read as TRHR PAM 2, D1 agonist 0, TRHR agonist 0, D1 PAM -10 and D1 antagonist -30*.
`CC1CCC2(CC1)NC(=O)N(CC(=O)NC(C)c1ccc(F)c(F)c1)C2=O` (stereo not drawn) gave TRHR PAM 1, D1 agonist 1, TRHR agonist 0, D1 PAM -4 and D1 antagonist -35*.
COc1ccc(C)cc1S(=O)(=O)Nc1cccc(-c2cn3cccnc3n2)c1 was read as TRHR PAM 31*, D1 agonist 1, TRHR agonist 0, D1 PAM -3 and D1 antagonist -4.
`Cc1ccccc1Oc1cc(NC(=O)CCCn2nc(C)c([N+](=O)[O-])c2C)cc([N+](=O)[O-])c1` gave TRHR PAM -1, D1 agonist 1, TRHR agonist 0, D1 PAM -5 and D1 antagonist -22.
Screening O=C(c1ccccc1)c1c2c(cc3sc4ccccc4[n+]13)-c1cccc3cccc-2c13 returned TRHR PAM 22, D1 agonist 242*, TRHR agonist 79*, D1 PAM -5 and D1 antagonist -25.
For O=C(Nc1ccc(S(=O)(=O)NCc2ccccc2)cc1)Nc1ccc2c(c1)OCO2 the results were TRHR PAM 3, D1 agonist 8, TRHR agonist 1, D1 PAM -10 and D1 antagonist -40*.
Screening O=C(c1ccccc1)c1c[nH]c(C(=O)NNc2cccc(Cl)n2)c1 returned TRHR PAM 0, D1 agonist 1, TRHR agonist 0, D1 PAM -2 and D1 antagonist 6.
For CCN(c1ccccc1)S(=O)(=O)c1ccc(C(=O)N(CCCN(C)C)c2nc3c(C)cccc3s2)cc1 the results were TRHR PAM -3, D1 agonist 11, TRHR agonist 1, D1 PAM 1 and D1 antagonist 23.
Cc1nc(-c2ccc(F)cc2)c(CC(=O)N(C)CC(=O)Nc2ccccc2Cl)s1 was read as TRHR PAM -6, D1 agonist 1, TRHR agonist 0, D1 PAM 2 and D1 antagonist 4.
For O=C1c2cccc3c(N4CCCCC4)ccc(c23)C(=O)N1c1ccccc1O the results were TRHR PAM 6, D1 agonist 204*, TRHR agonist 96*, D1 PAM 4 and D1 antagonist -4.
Screening C=CCn1c(CCCOc2ccc(Cl)cc2Cl)n[nH]c1=S returned TRHR PAM -4, D1 agonist 4, TRHR agonist 0, D1 PAM -4 and D1 antagonist -46*.
Screening O=C(Nc1ccc(Cl)cc1)C1CCN(c2nc3ccccc3n3cccc23)CC1 returned TRHR PAM 9, D1 agonist 4, TRHR agonist 0, D1 PAM 0 and D1 antagonist 1.
Screening COc1cc(-c2nc3cnccn3c2Nc2ccc(C(C)C)cc2)ccc1O returned TRHR PAM -5, D1 agonist 34*!, TRHR agonist 0, D1 PAM -1 and D1 antagonist -7.
Screening C=CCc1ccccc1OCCNCc1ccccc1 returned TRHR PAM 5, D1 agonist 12, TRHR agonist 0, D1 PAM -17 and D1 antagonist -50*.
`O=C(Nc1ccc(Br)cc1Cl)c1ccc2c(=O)n3c(nc2c1)CCC3` gave TRHR PAM 12, D1 agonist 8, TRHR agonist 0, D1 PAM 0 and D1 antagonist -4.
For Cc1ccc2ncccc2c1N the results were TRHR PAM -1, D1 agonist 2, TRHR agonist 0, D1 PAM 2 and D1 antagonist -63*.
Cc1nc2cc(-c3cccc(F)c3)nn2c(C)c1CCC(=O)N1CCN(c2ccc(F)cc2)CC1 was read as TRHR PAM 4, D1 agonist -1, TRHR agonist 0, D1 PAM -4 and D1 antagonist 9.
Screening O=C(Nc1n[nH]c(C(F)(F)F)n1)C1CC1 returned TRHR PAM -4, D1 agonist 3, TRHR agonist -1, D1 PAM -4 and D1 antagonist -34*.
`CN(C)S(=O)(=O)c1ccc(NC(=O)CN2C(=O)NC3(CCCC3)C2=O)cc1` gave TRHR PAM 36*, D1 agonist 5, TRHR agonist 1, D1 PAM -6 and D1 antagonist -10.
CCC(=O)Nc1nnc(S(=O)(=O)N(C)Cc2ccc(Cl)cc2)s1 was read as TRHR PAM 1, D1 agonist 0, TRHR agonist 0, D1 PAM 1 and D1 antagonist -24.
`O=C(O)C1=C[C@@H](c2coc3ccccc3c2=O)C[C@@H](OCc2ccc(CO)cc2)O1` gave TRHR PAM -5, D1 agonist -5, TRHR agonist 0, D1 PAM 0 and D1 antagonist -22.
For Cc1nc(CS(=O)(=O)c2ccccn2)sc1C(=O)NNC(=O)c1ccccc1 the results were TRHR PAM -1, D1 agonist 1, TRHR agonist 0, D1 PAM -6 and D1 antagonist -32*.
For COc1ccccc1NC(=O)c1sc2ncn(Cc3ccccc3Cl)c(=O)c2c1C the results were TRHR PAM -3, D1 agonist 1, TRHR agonist 0, D1 PAM -6 and D1 antagonist -2.
For Cc1ccc(CN(CC(=O)NC2CCCC2)C(=O)c2csnn2)cc1 the results were TRHR PAM 8, D1 agonist 2, TRHR agonist 0, D1 PAM -5 and D1 antagonist 9.
Screening COc1ccccc1-n1c(SCC(=O)N(C)C2CCS(=O)(=O)C2)nc2ccccc2c1=O (stereo not drawn) returned TRHR PAM -1, D1 agonist 2, TRHR agonist 0, D1 PAM 0 and D1 antagonist -14.
Screening CCOC(=O)c1[nH]c2c(c1Cc1ccccc1)C(=O)CC(c1ccccc1)C2 (stereo not drawn) returned TRHR PAM -2, D1 agonist 5, TRHR agonist 1, D1 PAM -3 and D1 antagonist 3.
Screening COc1ccc(N2CCN(C(c3ccccc3)c3sc4nc(-c5ccco5)nn4c3O)CC2)cc1 (stereo not drawn) returned TRHR PAM 3, D1 agonist -3, TRHR agonist -1 and D1 PAM -1.

Assay outcomes deposited in PubChem by National Center for Advancing Translational Sciences (NCATS).
